Assay results: ChEMBL document CHEMBL4513216, “Probing the Open Global Health Chemical Diversity Library for Multistage-Active Starting Points for Next-Generation Antimalarials” (ACS Infect Dis, 2020)
Hit rate of the full screen: of about 69,000 compounds, about 8,600 (12%) showed an effect of 50% or more. The entries come from a sample that favours strong results as a whole.

Each compound was assayed on Plasmodium berghei (assay: Screen against P. berghei liver stage (PbLuc), transformed with Luciferase, at 10uM). Conditions: tested at 10 uM.
Format: functional, HepG2

| Compound | INHIBITION [%] |
| --- | --- |
| CC(C)(C)c1ncc(CNc2ccccc2Cn2cncn2)s1 | 60.6 |
| Cc1cccc2c1NC1(CCCC1)NC2=O | 45.2 |
| COc1ccc(-c2cc(C3CCOC3)c(C#N)c(N)n2)cn1 (centres undefined) | 6.69 |
| COc1cccc(-c2c[nH]c(C3CCCN3)n2)c1 (centres undefined) | -8.45 |
| CC(=O)N1CCCC1c1nnn2cc(NCc3cccnc3)ccc12 (centres undefined) | -15.3 |
| CC(=O)N1C[C@H](c2cc(O)nc(C)n2)[C@@H](c2ccccc2F)C1 | 12.45 |
| Cc1cc(COC(=O)[C@@H]2Cc3ccccc3CN2S(C)(=O)=O)no1 | 5.91 |
| CC1CCCN(C(=O)c2ccc(-c3ccco3)o2)C1 (centres undefined) | -22.2 |
| CN[C@@H]1CCC[C@@H](Oc2ccccc2Oc2ccc(C)cc2)[C@@H]1O | 60.2 |
| CC(c1cccs1)N(C)Cc1cnc(-c2ccccn2)nc1 (centres undefined) | 66.5 |
| CCC(O)CN1CCN(C(=O)Cc2ccccc2Cl)CC1 (centres undefined) | 18.625 |
| Cc1nc(COc2ccc(CNCC3CN(C)CCO3)cc2)cs1 (centres undefined) | 32.4 |
| Nc1nccc(N2CCCC(CO)(CCOc3ccccc3)C2)n1 (centres undefined) | 86.8 |
| COc1cccc(OCCCc2cc(C#N)ccn2)c1 | 55.6 |
| Cc1ccnc(NCCNC(=O)CCNC(=O)c2ccccc2F)c1 | 57 |
| CN(C)c1cc(CNc2ccc(S(=O)(=O)C(C)(C)C)nc2)ccn1 | -1.35 |
| c1ccc(OCC2CC2)c(CNC2CCc3ncnn3C2)c1 (centres undefined) | 8.383 |
| COc1cc(NC2CCS(=O)(=O)C2)ncn1 (centres undefined) | 33.7 |
| CCCN1CCCCCC1Cc1c(C(=O)NC)sc2ccccc12 (centres undefined) | 17.235 |
| Cc1nnc(N2CC[C@@]3(O)CCNC[C@H]3C2)c2ccccc12 | 25.8 |
| Cn1cc(CN2CC[C@H]3OCC[C@@H](C(=O)NC4CCCC4)[C@@H]3C2)cn1 | 10 |
| CCO[C@@H]1CC[C@H]2[C@H]1OCCN2Cc1ccoc1 | 35.8 |
| CC(NC(=O)NCCNc1cnccn1)c1cccs1 (centres undefined) | -0.847 |
| Cc1nnc(N2C[C@H](OCC3CCCC3)[C@H]3OCCC[C@H]32)s1 | -34.7 |
| Cc1c(C2CCCN(C(=O)OC(C)(C)C)C2)n2c(nc1=O)CCC2 (centres undefined) | 13.5 |
| COCCNC(=O)[C@@H]1CN(c2cc(OC)ncn2)C[C@H]2OCC[C@H]21 | 24.9 |
| O=C(c1ccsc1)N1C[C@@H]2OCCN(CCN3CCCC3)[C@@H]2C1 | 82.3 |

| Compound | INHIBITION [%] |
| --- | --- |
| O=C(C1CCOC1)N1C[C@H]2CN(Cc3cccnc3)C(=O)[C@H]2C1 (some centres undefined) | 17.7 |
| OCC1CCCCN1c1ccc(-c2nc(-c3ccccc3F)no2)cn1 (centres undefined) | 91.8 |
| Cc1ccnc(NC(=O)CCNC(=O)c2ccccc2Cl)c1 | 30.2 |
| CC(C)Nc1cc(N2CCC(n3cc(CCO)nn3)CC2)ncn1 | 19.3 |
| CSc1nccn1-c1cccc(C(=O)NCC(F)(F)F)c1 | 18.2 |
| Cc1ccc2nccc(C(=O)N3CCOC(CCN(C)C)C3)c2c1 (centres undefined) | 43.9 |
| CC(C)c1cc(C(=O)N2CCCC(n3cncn3)C2)n[nH]1 (centres undefined) | 15.6 |
| c1cncc(CN2CCCC(c3nnc(-c4cnccn4)o3)C2)c1 (centres undefined) | -22.6 |
| OC(COCc1cccs1)Cn1cc(Br)cn1 (centres undefined) | -28.4 |
| COc1cc(N2CC[C@@H](OC)[C@@H]2Cc2ccccc2)ncn1 | -30 |
| COC(=O)c1ccc(N2CCN(C(=O)c3cc(C)on3)C(C)C2)cc1 (centres undefined) | 54.3 |
| Cc1cccc(NC(=O)c2ccc(OCc3nnnn3C)cc2)n1 | -83.3 |
| CN(C)C(=O)NC1COC2(CCN(Cc3ccco3)CC2)C1 (centres undefined) | 27.6 |
| Cc1noc(C)c1CNC(C(=O)N1CCOCC1)C(C)C (centres undefined) | 22.2 |
| CC(C)CCNC(=O)C1CCCN1C(=O)Nc1cccc(F)c1 (centres undefined) | -11.4 |
| CCc1ccc(CN2CC[C@H]3[C@H]2CC(=O)N3Cc2cccc(C)n2)o1 | 30.9 |
| Cc1ncncc1-c1ccnc(N(C)C)n1 | 4.08 |
| CNC(=O)[C@@]12CCO[C@@H]1CCN(Cc1cccc(C)c1)C2 | 38.1 |
| CC(C)c1cc(NCC(O)c2ccncc2)n2nccc2n1 (centres undefined) | 0.897 |
| N#Cc1ccc(Nc2nc3c(s2)C(=O)CN(CC2CC2)C3)cc1 | -15.2 |
| CC(NC(=O)N1CCC(c2ccccc2)CC1)c1nncn1C (centres undefined) | 13.3 |
| CS(=O)(=O)CC1(CNc2c(C#N)cnc3ccc(Cl)cc23)CC1 | -14.1 |
| O=C(c1cccnc1)N1CCc2ncnc(N3CCOCC3)c2CC1 | 41.6 |
| CC(C)(C)c1n[nH]c(C2CN(C(=O)C3=COCCC3)CCO2)n1 (centres undefined) | 40.2 |
| CC(C)(C(=O)O)S(=O)(=O)c1ccc(Br)cc1 | 4.82 |
| CC(NCc1c(C(C)C)nn(C)c1N(C)C)C(=O)NC1CCCC1 (centres undefined) | -5.94 |
| Cc1cc(C)n(-c2cncc(NCCNC(=O)C(C)(C)C)n2)n1 | 34.9 |
